Data on 118 molecules can be found in ChEMBL document CHEMBL4513216, “Probing the Open Global Health Chemical Diversity Library for Multistage-Active Starting Points for Next-Generation Antimalarials” (ACS Infect Dis, 2020).

Screen size: about 69,000 compounds; about 8,600 (12%) showed an effect of 50% or more. The sample as a whole holds a higher share of strong results than the screen did.

This test relates to Plasmodium berghei. The test can be described thus: Screen against P. berghei liver stage (PbLuc), transformed with Luciferase, at 10uM. Format: functional, HepG2. Conditions: tested at 10 uM.
As to `NC(=O)[C@H]1CCCN(c2nccc(-c3ccncc3)n2)C1`, the INHIBITION is 10%.

Take `O=c1[nH]c2cc(S(=O)(=O)N3CCC(c4ccsc4)CC3)ccc2o1`: the INHIBITION was 16.9%. The same measure for `CCOCc1nn(C)c2c1CN(CCO)CC2`: 27.6%; for `CCc1cnc(CN2CCC(N(C)Cc3noc(C4CC4)n3)C2)o1` (stereo not drawn): 23.4%. `CCN1CCCC(O)(c2nc(C)c(CCOc3ccccc3Cl)s2)CC1` (stereo not drawn): the INHIBITION was 28%. The same measure for `CCc1nc(C)sc1CN1CC[C@](C)(O)[C@H](C)C1`: 48.5%; for `CC(=O)N1[C@H](Cn2cncn2)C[C@@H]2CN(Cc3ccncc3)CC[C@@H]21`: 55.9%; for `CC(C)c1nc(C2CCCN2CC(=O)Nc2ccc(Cl)cn2)no1` (stereo not drawn): 54.6%. As to `Cc1ccc(S(=O)(=O)N2C[C@H]3C[C@H](NC(=O)c4cc(C)no4)[C@H]3C2)cc1`, the INHIBITION is 5.11%. With `CC(=O)N1CCC(c2nccnc2Oc2ccccc2)CC1` the figure was 39.2%. With `Cc1nn(CC(C)C)c(C)c1CC(=O)N1CCCC(CNS(C)(=O)=O)C1` (stereo not drawn) the figure was 24.1%; with `CC(C#N)CSc1ccccc1NCC(=O)NC(C1CC1)C1CC1` (stereo not drawn), 43.4%; with `O=C(Cc1ccccn1)N1CCc2nc(-c3cnccn3)nc(O)c2C1`, 5.69%. The same measure for `Cc1ccc(CN2CCn3cc(CN4CCN(C)CC4)nc3C2)cc1`: 72.9%; for `COc1ccccc1CN(Cc1cccnc1)CC1CCCO1` (stereo not drawn): 42.6%; for `Cc1ccc(-n2ncc3c2CCCC3N)cc1C` (stereo not drawn): 33.7%. As to `CCS(=O)(=O)N1CCc2nc(C3CCN(C(=O)C4CC4)C3)nc(O)c2C1` (stereo not drawn), the INHIBITION was 30.4%. For the molecule `CC(C)CCNC(=O)c1ccc2c(=O)n(-c3ccccc3)cnc2c1`, the INHIBITION is reported as 1.8%.

Regarding `Cn1cc(C(NCCc2ccccn2)c2cccc(F)c2)cn1` (stereo not drawn), the INHIBITION turned out to be -1.75%. With `Cc1ccc(CN2CC[C@H]3CO[C@H](CN4CCN(C)CC4)[C@H]3C2)o1` the figure was 45.7%; with `CN(C)c1ccc(C(=O)N2CCN(CC(O)C(C)(C)C)CC2)nn1` (stereo not drawn), 7.12%. With `COCC(=O)N1CCc2nc(-c3cnccn3)nc(O)c2C1` the figure was 47.2%; with `c1ccc(CO[C@H]2CC[C@H]3[C@H]2OCCN3CCN2CCCCC2)nc1`, 40.3%; with `CCc1ncnc2c1CCN(CC(=O)N(C)C)CC2`, 30.3%. Take `NC(=O)C1CN(c2ccc(Br)cn2)CCO1` (stereo not drawn): the INHIBITION came out at 69.7%. With `CSCCCN1C[C@@H]2CC[C@H]1CN(Cc1[nH]cnc1C)C2` the figure was 45.8%. For `O=C(Cn1cnc2ccsc2c1=O)c1ccc2c(c1)OCCO2`, the INHIBITION was -73.1%. The same measure for `CCS(=O)(=O)N1CCC(NC(=O)c2cc(C)ccc2O)CC1`: 8.665%; for `C=Cn1ncc(CN2CCc3nc(-c4ccncc4)nc(O)c3C2)c1C`: 17.1%.

For the molecule `Cc1ccc2[nH]c(CN(C)Cc3n[nH]c4c3CCC4)nc2c1`, the INHIBITION stood at -30.5%.

Regarding `Cn1cc(-c2nc(C(=O)N3CCCC3Cn3cccn3)cs2)cn1` (stereo not drawn), the INHIBITION turned out to be 40.2%. The same measure for `CCc1nc(C2CCCN2C(=O)c2ccc(N3CCCC3)nn2)no1` (stereo not drawn): 23.5%; for `CS(=O)(=O)c1cn[nH]c1C1CCCN(C(=O)Cn2cccn2)C1` (stereo not drawn): 2.71%; for `Cc1noc(C)c1CN1CCC2(CCN(Cc3cccc(F)c3)CC2)C1`: 60.2%. With `COc1ccccc1CC(C)(C)C(=O)NCC(=O)Nc1cccnc1` the figure was 56.6%; with `COCCCN(Cc1cnc(N2CCCC2)nc1)C1CCN(C)CC1`, 10.3%. The same measure for `O=C(Cc1ccc(F)cc1)N1CCCCC1c1ccn2ccnc2n1` (stereo not drawn): 7.39%.

As for `CSCC(CCO)NC(=O)Nc1cc(F)ccc1C` (stereo not drawn), the INHIBITION is recorded as 50.4%. With `Cc1cc(C(=O)N(C)Cc2ccoc2)c(NC(=O)C(C)(C)C)s1` the figure was -28.9%.

On to `COc1ccc(CN2CCO[C@H]3[C@H](OCCN4CCCC4)CC[C@@H]32)cc1`, for which the INHIBITION is given as 0.618%. The same measure for `Cc1ccc(CN2CC[C@@H]3OCCN(Cc4ccncc4)[C@H]3CC2)s1`: 58.3%. As for `COCCNc1ccc(CC2CCCN(C3CCOCC3)C2)nn1` (stereo not drawn), the INHIBITION was 7.71%. With `c1cc(CN2CCO[C@H]3[C@H](OCCN4CCCC4)CC[C@@H]32)co1` the figure was 48%.

As for `CCc1ncc(CN2CCOC(Cc3cccc(F)c3)C2)cn1` (stereo not drawn), the INHIBITION turned out to be 56.1%. The same measure for `CSCCC(O)C(=O)N(C)Cc1cnn(-c2ccc(F)cc2)c1` (stereo not drawn): 24.2%; for `CC(NC(=O)C1CCN(C(=O)C2CC2)CC1)c1nncn1C(C)C` (stereo not drawn): 44%; for `Cc1cnc2[nH]c(C(F)(F)F)c(CN3CCCC(CO)C3)c2c1` (stereo not drawn): 50.8%. The same measure for `CC(C)[C@H](N)C(=O)N1CCCC(C2=Nc3ccccc3S(=O)(=O)N2)C1` (stereo partly drawn): 26.4%; for `Cc1ccc(S(=O)(=O)N(C)Cc2cnccn2)cc1N(C)C`: 26%; for `Cc1cc(C)n(CC2CN(CCOc3ccc(C#N)cc3)CCO2)n1` (stereo not drawn): 51.1%. As for `Cc1c(C(C)NC(=O)Nc2ccccc2F)cnn1C` (stereo not drawn), the INHIBITION is given as 61.9%. The same measure for `CC(C)(C)c1ccc(-n2ncc3c2CCCC3N)cc1` (stereo not drawn): 22.6%. The same measure for `CCc1noc(CS(=O)(=O)Cc2nc(Cc3ccccc3)no2)n1`: 25.5%; for `Cc1ccc(N2CCO[C@H]3[C@H](OCC(=O)N4CCCC4)CC[C@@H]32)cc1`: -2.03%. With `CCc1ccc(C(C)NC(=O)CN(C)Cc2ccc(C)o2)cc1` (stereo not drawn) the figure was -27%; with `O=C(Cc1cccc(O)c1)NCCCNC(=O)c1cccc(F)c1`, 8.64%; with `OCCOc1cc(F)ccc1NCc1cccc(F)c1F`, 54.5%. Take `CC(=O)Nc1nc2c(s1)CN(CC(=O)Nc1ccc(C)c(Cl)c1)CC2`: the INHIBITION was 24.2%. With `Cc1cc(C)n(CC2CN(Cc3nc(-c4ccco4)no3)CCO2)n1` (stereo not drawn) the figure was 36.4%; with `N#Cc1cccc(OCC(=O)N(Cc2ccsc2)C2CC2)c1`, 54.5%. The same measure for `COCCOc1ccc(CNCC2CNc3cc(C)nn3C2)cn1` (stereo not drawn): 25.995%. For the molecule `CN(Cc1nccs1)c1nc(-c2ccccn2)nc2c1CCNCC2`, the INHIBITION is 13.7%. The same measure for `Cc1nc(N2CCCC2)nc2c1CCN(C(=O)C1CCCCC1)CC2`: -42.8%. With `O=C(c1ncccn1)N1C[C@H]2CCC[C@@]2(COc2ccccn2)C1` the figure was -15.1%. With `COc1ccc(C(C)N2CCC(C(=O)NC3CC3)CC2)cc1Cl` (stereo not drawn) the figure was 41.5%; with `CC(=O)NCCn1ccc(-c2ccccn2)n1`, -13%. For `CNC(=O)c1cccc(CN2CCN(c3ccncc3)CC2)c1`, the INHIBITION stood at 35.1%. For `Cc1ccc(CN2CC[C@@H](O)[C@@H]2Cc2ccccc2)o1`, the INHIBITION is 42.3%. With `CNc1cncc(C2CCCN2c2cc(C)ncn2)n1` (stereo not drawn) the figure was 52%; with `CC(C)c1cc(N2CCC(N(C)C)C2)n2nccc2n1` (stereo not drawn), 53.9%; with `CCn1c(O)c(C(C)=O)c2cc(C)ccc21`, 33.4%. With `COC(=O)C1CN(Cc2ccn(-c3ccc(F)cc3)n2)CCO1` (stereo not drawn) the figure was -173%; with `CN1CCOC(CNC(=O)Cc2coc(-c3ccccc3)n2)C1` (stereo not drawn), -33.9%. With `CCC(CNC(=O)COC)Oc1cccc(F)c1` (stereo not drawn) the figure was 26.7%; with `CCNC(=O)Nc1ncc(-c2cccnc2)s1`, 4.41%.

For `Cn1cc(C2=CCN(CCCOc3ccc(C(N)=O)cc3)CC2)cn1`, the INHIBITION amounted to 53.9%.

In the case of `O=C(NCc1ccccn1)NCc1ccc(Cl)s1`, the INHIBITION is 17.5%. With `CC(=O)NC1CCCN(C(=O)Nc2nnc(C(C)C)s2)C1` (stereo not drawn) the figure was 52%. With `COc1c(C)cnc(CN(C)C(=O)c2ccccc2O)c1C`, the INHIBITION amounted to 26.3%. Turning to `O=C(NC[C@@H]1CCCO1)c1ccc(S(=O)(=O)N[C@@H]2CCNC2)cc1`, the INHIBITION is 2.55%. For the molecule `Cc1cc(C(=O)NS(=O)(=O)Cc2ccon2)c(C)n1C(C)C`, the INHIBITION worked out at 56.1%.

Regarding `c1cnc(N2CCC(NCc3cnc(C4CCC4)s3)CC2)nc1`, the INHIBITION was -22%. Consider `Cn1cc(CN2CCCC(CCCc3ccccn3)(C(N)=O)C2)cn1` (stereo not drawn), for which the INHIBITION amounted to 20.8%. Turning to `CCOC(=O)c1cnn(-c2cc(C)ccn2)c1N`, the INHIBITION is given as -104%. With `O=S(=O)(NCc1cn2ccccc2n1)N1CCOCC1` the figure was -38.6%; with `O=C(CN1C(=O)CCNC1=O)N1CCC(c2ccc(F)cc2)C1` (stereo not drawn), 33.4%.

For the molecule `COCCNC(=O)N1CCN(C(=O)c2nsc3ccc(C)cc23)CC1`, the INHIBITION is given as -32.1%. As for `Cc1ccc(-c2cn[nH]c2C2CCCN(c3cnccn3)C2)cc1` (stereo not drawn), the INHIBITION was determined as 53.7%. The same measure for `CC(Cn1cccn1)NC(=O)N(C)Cc1ccsc1` (stereo not drawn): -1.04%; for `O=C(NCc1cccc(F)c1)NCC(O)c1cccc(F)c1` (stereo not drawn): -21.5%. With `COc1cc(OC)cc(C2CC(=O)Nc3c2nc2n3CCCC2)c1` (stereo not drawn), the INHIBITION was 1.19%. The same measure for `COc1ccc(CNc2n[nH]c(C)n2)cc1`: 4.03%; for `Cc1cc(CN2CCN(C(=O)NCc3cccs3)CC2)no1`: -43.5%. With `COc1ccc(C(=O)C2CCCN(Cc3ccncc3)C2)cc1OC` (stereo not drawn) the figure was 63%; with `CC(C)c1cc(C(=O)N2CCCC(n3cncn3)C2)n[nH]1` (stereo not drawn), 15.6%. With `Cc1ncsc1CN1CC[C@H]2OCC[C@@]2(C(=O)NC2CC2)C1` the figure was -45.5%; with `C=C(C)CNC(C)c1ccc(S(C)(=O)=O)c(F)c1` (stereo not drawn), -13.1%; with `COc1ccc(CCn2cnc(C#N)n2)cc1`, -7.46%.

As for `CC(NC(=O)CNCCn1cccn1)c1ccc2c(c1)OCCO2` (stereo not drawn), the INHIBITION was found to be 24.8%. For `CC1COCCN1Cc1nc(C(C)(C)C)no1` (stereo not drawn), the INHIBITION is listed as 15.2%.

As for `CN(Cc1ccco1)[C@@H]1CN(Cc2nccs2)C[C@@H]2CCCO[C@@H]21`, the INHIBITION was 44.3%. The same measure for `COCc1nccc(C2CCCN(Cc3cccc(F)c3)C2)n1` (stereo not drawn): 20.9%. The same measure for `CS(=O)(=O)NC[C@H]1Cn2c(-c3ccc(Cl)cc3)cnc2CO1`: 5.58%; for `Cc1ccccc1OCCN1CCN(Cc2cnn(CCO)c2)CC1`: 30.45%; for `O=C(Cc1ccsc1)N1CCC(c2ccncc2)CC1`: 45.2%. `Cc1cnc(Nc2cccc(C3CCCN3C(=O)CO)n2)s1` (stereo not drawn): the INHIBITION was -0.902%. With `Fc1cnc(N2CC[C@@H]3OC(COCc4cccnc4)CC[C@@H]32)nc1` (stereo partly drawn) the figure was 37.8%; with `OCc1ccc(CN(CCCn2ccnc2)Cc2ccncc2)o1`, 42.1%. With `CNC(=O)C1CCN(C(=O)NCCc2ccc(Cl)s2)CC1` the figure was 23.5%.

For `CN(C)c1ccc(C(=O)N2CCN(CC(C)(C)O)CC2)nn1`, the INHIBITION is listed as 21.6%.

Take `COCCN1CC2(CCCN(C(=O)CCCc3cccs3)C2)CCC1=O` (stereo not drawn): the INHIBITION is 25.1%. The same measure for `CC(O)CN1CCC(=O)N(Cc2ccccc2)Cc2ccccc21` (stereo not drawn): 28.3%; for `c1ccc2sc(N3CCCN(c4ncnc5c4CCNC5)CC3)nc2c1`: 74.5%; for `CCc1nc(N)nc(NCCC(=O)N2CCCC2)c1C`: 62.8%. With `COc1cccc(C(=O)N2CCc3nc(C4CCCN4)ncc3C2)c1` (stereo not drawn) the figure was 59.3%; with `CC(=O)N1CC(=O)N(c2cnn(C)c2)CC12CCN(Cc1ccsc1)C2` (stereo not drawn), 23.5%. The same measure for `COC(=O)c1ccc(N2CCN(C(=O)c3cnn(C)c3)C(C)C2)cc1` (stereo not drawn): 63.6%; for `CC(C)c1n[nH]c(C2CN(C(=O)c3cc(Cl)c[nH]3)CCO2)n1` (stereo not drawn): -17.4%.
